Test results as given in publication PMC7862700, “An all-to-all approach to the identification of sequence-specific readers for epigenetic DNA modifications on cytosine”.

Columns and labels:
Assay in all cases: DAPPL (digital affinity profiling via proximity ligation, sequencing); 10 mM Tris-HCl pH 7.5, 50 mM NaCl, 1 mM DTT, 4% glycerol, room temperature, 30 min; GST-TFs on glutathione beads, 16-mer random dsDNA library, 0.1% formaldehyde crosslink after washing; high values mean tight binding
Settings in all cases: protein: recombinant; tags: N-terminal GST; dsDNA, one strand shown
ERF = molecular target: T1, ERF (Homo sapiens, UniProt P50548 1-548)
T1 sequence: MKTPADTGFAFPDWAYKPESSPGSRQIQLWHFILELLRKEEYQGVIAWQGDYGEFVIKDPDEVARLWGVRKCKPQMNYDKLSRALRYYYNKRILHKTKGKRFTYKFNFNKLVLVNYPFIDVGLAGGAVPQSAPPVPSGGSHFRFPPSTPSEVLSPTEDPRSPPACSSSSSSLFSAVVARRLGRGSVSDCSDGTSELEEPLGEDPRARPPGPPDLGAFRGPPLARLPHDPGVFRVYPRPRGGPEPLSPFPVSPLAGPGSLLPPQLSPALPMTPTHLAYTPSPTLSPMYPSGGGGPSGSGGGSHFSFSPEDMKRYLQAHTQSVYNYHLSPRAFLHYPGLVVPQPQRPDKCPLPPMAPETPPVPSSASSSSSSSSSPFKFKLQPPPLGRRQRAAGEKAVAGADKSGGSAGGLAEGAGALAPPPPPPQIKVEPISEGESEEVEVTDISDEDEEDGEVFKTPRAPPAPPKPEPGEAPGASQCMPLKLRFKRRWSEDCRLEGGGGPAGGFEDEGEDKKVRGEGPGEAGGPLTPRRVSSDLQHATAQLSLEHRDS
In short: (§1)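 After expression in yeast as GST fusions, human transcription factors were bound to glutathione beads, DNA-barcoded and mixed with a tag-only sample. The pools were incubated with 200 nmole of a 16-mer random double-stranded DNA library in Tris/NaCl/DTT/glycerol buffer (30 min, room temperature), washed and crosslinked with 0.1% formaldehyde. Proximity ligation with BsaI/T4 ligase ran for 1 h at 37 °C, before PCR amplification and sequencing on an Illumina NextSeq500. Binding signal is a hexamer's read frequency for a factor divided by its frequency for the tag-only sample.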

ETV3L = molecular target: T2, ETV3L (Homo sapiens, UniProt Q6ZN32 1-361)
T2 sequence: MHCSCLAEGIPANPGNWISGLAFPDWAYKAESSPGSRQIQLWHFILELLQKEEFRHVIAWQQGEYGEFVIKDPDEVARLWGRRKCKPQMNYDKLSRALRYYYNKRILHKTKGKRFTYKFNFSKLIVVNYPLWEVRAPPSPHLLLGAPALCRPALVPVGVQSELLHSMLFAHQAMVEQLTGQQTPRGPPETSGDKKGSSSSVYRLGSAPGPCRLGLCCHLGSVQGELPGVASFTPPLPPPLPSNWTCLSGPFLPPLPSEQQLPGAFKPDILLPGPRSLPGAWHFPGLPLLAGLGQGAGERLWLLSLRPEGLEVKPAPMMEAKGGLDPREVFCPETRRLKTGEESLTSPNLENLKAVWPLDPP
In short: as §1

ETS2 = molecular target: T3, ETS2 (Homo sapiens, UniProt P15036 1-469)
T3 sequence: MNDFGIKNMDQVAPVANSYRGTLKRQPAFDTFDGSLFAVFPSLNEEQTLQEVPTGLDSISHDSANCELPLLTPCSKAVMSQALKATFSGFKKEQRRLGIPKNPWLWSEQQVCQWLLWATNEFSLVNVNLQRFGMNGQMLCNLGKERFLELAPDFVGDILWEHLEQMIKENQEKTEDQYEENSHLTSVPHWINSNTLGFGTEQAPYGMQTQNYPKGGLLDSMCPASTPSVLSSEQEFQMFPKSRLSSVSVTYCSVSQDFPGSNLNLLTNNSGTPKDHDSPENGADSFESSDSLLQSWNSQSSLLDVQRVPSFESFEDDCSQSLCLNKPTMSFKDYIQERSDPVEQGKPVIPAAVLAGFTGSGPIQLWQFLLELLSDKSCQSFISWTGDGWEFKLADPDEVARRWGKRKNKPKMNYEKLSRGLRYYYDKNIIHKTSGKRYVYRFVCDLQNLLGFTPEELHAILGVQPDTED
In short: as §1

SPDEF = molecular target: T4, SPDEF (Homo sapiens, UniProt O95238 1-335)
T4 sequence: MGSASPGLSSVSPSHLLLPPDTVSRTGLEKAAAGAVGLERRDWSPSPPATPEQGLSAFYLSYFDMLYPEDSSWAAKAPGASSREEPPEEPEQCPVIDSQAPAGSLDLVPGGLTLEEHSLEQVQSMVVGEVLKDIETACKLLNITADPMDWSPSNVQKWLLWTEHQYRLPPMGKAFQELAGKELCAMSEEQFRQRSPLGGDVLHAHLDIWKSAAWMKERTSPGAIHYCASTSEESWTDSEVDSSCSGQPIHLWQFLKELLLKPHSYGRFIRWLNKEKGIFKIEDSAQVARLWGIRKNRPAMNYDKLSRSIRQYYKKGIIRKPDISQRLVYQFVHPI
In short: as §1

ETV7 = molecular target: T5, ETV7 (Homo sapiens, UniProt Q9Y603 1-341)
T5 sequence: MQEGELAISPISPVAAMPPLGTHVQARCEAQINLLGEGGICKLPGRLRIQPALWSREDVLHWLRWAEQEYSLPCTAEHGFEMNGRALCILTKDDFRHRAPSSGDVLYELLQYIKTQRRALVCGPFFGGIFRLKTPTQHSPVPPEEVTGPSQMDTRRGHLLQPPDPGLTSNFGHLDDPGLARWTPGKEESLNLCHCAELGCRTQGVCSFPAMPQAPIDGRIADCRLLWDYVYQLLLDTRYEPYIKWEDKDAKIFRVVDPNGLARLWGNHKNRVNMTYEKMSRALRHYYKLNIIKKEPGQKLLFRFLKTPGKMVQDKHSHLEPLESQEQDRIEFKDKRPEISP
In short: as §1

ELF5 = molecular target: T6, ELF5 (Homo sapiens, UniProt Q9UKW6-2 1-255)
T6 sequence: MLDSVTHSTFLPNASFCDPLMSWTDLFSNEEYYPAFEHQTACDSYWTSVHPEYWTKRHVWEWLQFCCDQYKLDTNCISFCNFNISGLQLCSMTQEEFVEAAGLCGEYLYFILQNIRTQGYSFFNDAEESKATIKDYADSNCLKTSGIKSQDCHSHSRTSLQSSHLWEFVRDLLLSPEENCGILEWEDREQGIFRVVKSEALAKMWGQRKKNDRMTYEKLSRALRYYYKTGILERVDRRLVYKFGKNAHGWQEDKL
In short: as §1

ETV3 = molecular target: T7, ETV3 (Homo sapiens, UniProt P41162-2 1-143)
T7 sequence: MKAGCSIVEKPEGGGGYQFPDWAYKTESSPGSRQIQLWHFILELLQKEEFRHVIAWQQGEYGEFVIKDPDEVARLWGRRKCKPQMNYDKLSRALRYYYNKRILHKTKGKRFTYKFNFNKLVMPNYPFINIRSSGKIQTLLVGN
In short: as §1

ETV6 = ETV6 (Homo sapiens, UniProt P41212 1-452)
In short: as §1

Sequence of ETV6 (P41212 whole entry): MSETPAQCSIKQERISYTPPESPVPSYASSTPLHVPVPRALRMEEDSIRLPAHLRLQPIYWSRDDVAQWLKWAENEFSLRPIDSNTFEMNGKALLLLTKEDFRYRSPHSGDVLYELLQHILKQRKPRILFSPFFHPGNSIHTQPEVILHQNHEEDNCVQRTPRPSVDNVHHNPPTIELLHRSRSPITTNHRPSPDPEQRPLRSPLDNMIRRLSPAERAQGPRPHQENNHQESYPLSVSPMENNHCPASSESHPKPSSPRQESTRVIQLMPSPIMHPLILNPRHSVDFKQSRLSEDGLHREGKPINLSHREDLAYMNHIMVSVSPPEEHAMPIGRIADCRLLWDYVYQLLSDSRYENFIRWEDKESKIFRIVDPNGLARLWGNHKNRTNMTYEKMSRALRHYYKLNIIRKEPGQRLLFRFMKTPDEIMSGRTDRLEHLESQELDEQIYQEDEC

Sequence | binding signal (ERF) | binding signal (ETV3L) | binding signal (ETS2) | binding signal (SPDEF) | binding signal (ETV7) | binding signal (ELF5) | binding signal (ETV3) | binding signal (ETV6)
ATTAAC | 1.26 fold enrichment (6-mer frequency, TF over GST control) | 1.31 fold enrichment (6-mer frequency, TF over GST control) | 1.27 fold enrichment (6-mer frequency, TF over GST control) | 1.26 fold enrichment (6-mer frequency, TF over GST control) | 1.24 fold enrichment (6-mer frequency, TF over GST control) | 1.23 fold enrichment (6-mer frequency, TF over GST control) | 1.26 fold enrichment (6-mer frequency, TF over GST control) | 1.22 fold enrichment (6-mer frequency, TF over GST control)
CATTCG | 1.21 fold enrichment (6-mer frequency, TF over GST control) | 1.17 fold enrichment (6-mer frequency, TF over GST control) | 1.17 fold enrichment (6-mer frequency, TF over GST control) | 1.15 fold enrichment (6-mer frequency, TF over GST control) | 1.18 fold enrichment (6-mer frequency, TF over GST control) | 1.13 fold enrichment (6-mer frequency, TF over GST control) | 1.27 fold enrichment (6-mer frequency, TF over GST control) | 1.27 fold enrichment (6-mer frequency, TF over GST control)
CAACAC | 1.16 fold enrichment (6-mer frequency, TF over GST control) | 1.13 fold enrichment (6-mer frequency, TF over GST control) | 1.13 fold enrichment (6-mer frequency, TF over GST control) | 1.13 fold enrichment (6-mer frequency, TF over GST control) | 1.13 fold enrichment (6-mer frequency, TF over GST control) | 1.1 fold enrichment (6-mer frequency, TF over GST control) | 1.15 fold enrichment (6-mer frequency, TF over GST control) | 1.11 fold enrichment (6-mer frequency, TF over GST control)
CTTTAC | 1.3 fold enrichment (6-mer frequency, TF over GST control) | 1.46 fold enrichment (6-mer frequency, TF over GST control) | 1.36 fold enrichment (6-mer frequency, TF over GST control) | 1.35 fold enrichment (6-mer frequency, TF over GST control) | 1.38 fold enrichment (6-mer frequency, TF over GST control) | 1.35 fold enrichment (6-mer frequency, TF over GST control) | 1.39 fold enrichment (6-mer frequency, TF over GST control) | 1.41 fold enrichment (6-mer frequency, TF over GST control)
TAGATC | 1.18 fold enrichment (6-mer frequency, TF over GST control) | 1.13 fold enrichment (6-mer frequency, TF over GST control) | 1.13 fold enrichment (6-mer frequency, TF over GST control) | 1.43 fold enrichment (6-mer frequency, TF over GST control) | 1.06 fold enrichment (6-mer frequency, TF over GST control) | 1.02 fold enrichment (6-mer frequency, TF over GST control) | 1.09 fold enrichment (6-mer frequency, TF over GST control) | 1.02 fold enrichment (6-mer frequency, TF over GST control)
GCCACT | 1.16 fold enrichment (6-mer frequency, TF over GST control) | 1.07 fold enrichment (6-mer frequency, TF over GST control) | 1.19 fold enrichment (6-mer frequency, TF over GST control) | 1.15 fold enrichment (6-mer frequency, TF over GST control) | 1.12 fold enrichment (6-mer frequency, TF over GST control) | 1.16 fold enrichment (6-mer frequency, TF over GST control) | 1.16 fold enrichment (6-mer frequency, TF over GST control) | 1.21 fold enrichment (6-mer frequency, TF over GST control)
CGATCC | 1.33 fold enrichment (6-mer frequency, TF over GST control) | 1.18 fold enrichment (6-mer frequency, TF over GST control) | 1.2 fold enrichment (6-mer frequency, TF over GST control) | 1.4 fold enrichment (6-mer frequency, TF over GST control) | 1.1 fold enrichment (6-mer frequency, TF over GST control) | 1.2 fold enrichment (6-mer frequency, TF over GST control) | 1.24 fold enrichment (6-mer frequency, TF over GST control) | 1.23 fold enrichment (6-mer frequency, TF over GST control)
AAGAAC | 1.08 fold enrichment (6-mer frequency, TF over GST control) | 1.13 fold enrichment (6-mer frequency, TF over GST control) | 1.18 fold enrichment (6-mer frequency, TF over GST control) | 1.23 fold enrichment (6-mer frequency, TF over GST control) | 1.25 fold enrichment (6-mer frequency, TF over GST control) | 1.21 fold enrichment (6-mer frequency, TF over GST control) | 1.11 fold enrichment (6-mer frequency, TF over GST control) | 1.27 fold enrichment (6-mer frequency, TF over GST control)
TTACGT | 1.11 fold enrichment (6-mer frequency, TF over GST control) | 1.18 fold enrichment (6-mer frequency, TF over GST control) | 1.21 fold enrichment (6-mer frequency, TF over GST control) | 1.13 fold enrichment (6-mer frequency, TF over GST control) | 1.14 fold enrichment (6-mer frequency, TF over GST control) | 1.12 fold enrichment (6-mer frequency, TF over GST control) | 1.15 fold enrichment (6-mer frequency, TF over GST control) | 1.09 fold enrichment (6-mer frequency, TF over GST control)
ACCCGA | 1.22 fold enrichment (6-mer frequency, TF over GST control) | 1.05 fold enrichment (6-mer frequency, TF over GST control) | 1.07 fold enrichment (6-mer frequency, TF over GST control) | 1.03 fold enrichment (6-mer frequency, TF over GST control) | 1.11 fold enrichment (6-mer frequency, TF over GST control) | 1.01 fold enrichment (6-mer frequency, TF over GST control) | 1.05 fold enrichment (6-mer frequency, TF over GST control) | 1.04 fold enrichment (6-mer frequency, TF over GST control)
TATAGA | 1.06 fold enrichment (6-mer frequency, TF over GST control) | 1.18 fold enrichment (6-mer frequency, TF over GST control) | 1.04 fold enrichment (6-mer frequency, TF over GST control) | 1.14 fold enrichment (6-mer frequency, TF over GST control) | 1.08 fold enrichment (6-mer frequency, TF over GST control) | 1.09 fold enrichment (6-mer frequency, TF over GST control) | 1.07 fold enrichment (6-mer frequency, TF over GST control) | 1.11 fold enrichment (6-mer frequency, TF over GST control)
GTTTCA | 1.35 fold enrichment (6-mer frequency, TF over GST control) | 1.35 fold enrichment (6-mer frequency, TF over GST control) | 1.34 fold enrichment (6-mer frequency, TF over GST control) | 1.22 fold enrichment (6-mer frequency, TF over GST control) | 1.21 fold enrichment (6-mer frequency, TF over GST control) | 1.35 fold enrichment (6-mer frequency, TF over GST control) | 1.3 fold enrichment (6-mer frequency, TF over GST control) | 1.21 fold enrichment (6-mer frequency, TF over GST control)
